According to PubChem BioAssay AID1839 (Johns Hopkins Ion Channel Center, 2009):
The whole screen tested about 2,400 compounds, of which about 220 (9.2%) were called active. For the sample, actives were picked, then their nearest neighbours and some compounds at random. Unmarked numbers belong to inactive results.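 The calls were made as follows: active = signal change above the mean of dofetilide-free buffer controls plus 3 SD, so a positive margin; inactive = the rest.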

Experiment: thallium signal changes without hERG – cell-based, CHO-K1 parental line, FluxOR thallium flux, counter-screen for hERG block protection project, confirmation (AID 1839);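 also: compounds applied alone with no dofetilide to cells lacking hERG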
Details: CHO-K1 parental cells, FluxOR thallium flux fluorescence; at 10 µM
O=C(N/N=C/c1ccc(Sc2ccccn2)o1)c1cc2ccccc2cc1O showed a signal change vs control minus 3*SD hit threshold (margin above threshold, higher = more increase) of -17.7%.
In the case of Cc1cccc(NC(=S)NC(=O)c2ccc(Br)o2)c1, the signal change vs control minus 3*SD hit threshold (margin above threshold, higher = more increase) is reported as 9.1% (active).
For Cc1ccc(NC(=O)c2c([N+](=O)[O-])c(C(C)(C)C)nn2C)cc1, the signal change vs control minus 3*SD hit threshold (margin above threshold, higher = more increase) was -22.3%.
Work on O=c1c(-c2cccc3ccccc23)[n+]([O-])c2ccccc2n1O yielded a signal change vs control minus 3*SD hit threshold (margin above threshold, higher = more increase) of -12.8%.
In the case of CC1=[N+]([O-])C(C)(C)C(c2ccc(Br)cc2)=[N+]1[O-], the signal change vs control minus 3*SD hit threshold (margin above threshold, higher = more increase) is reported as -17%.
With O=C(CCc1nc(-c2ccccc2)no1)N1CCCC1 the signal change vs control minus 3*SD hit threshold (margin above threshold, higher = more increase) was -26.5%.
For CCC(C)n1c(=S)[nH]c2ccccc2c1=O (centres undefined), the signal change vs control minus 3*SD hit threshold (margin above threshold, higher = more increase) was -5.7%.
O=C(CCc1ccccc1)Nc1nccs1 showed a signal change vs control minus 3*SD hit threshold (margin above threshold, higher = more increase) of -33.8%.
COc1cc(S(=O)(=O)NCC2COCCO2)ccc1-n1cnnn1 (centres undefined) gave a signal change vs control minus 3*SD hit threshold (margin above threshold, higher = more increase) of -28.3%.
CC(Nc1ccc(F)cc1)=[N+](C)CCNS(=O)(=O)c1ccc(Cl)cc1 showed a signal change vs control minus 3*SD hit threshold (margin above threshold, higher = more increase) of -34.8%.
Compound CCc1ccc(C(=O)CSc2nc3ccccc3c(=O)[nH]2)cc1 has a signal change vs control minus 3*SD hit threshold (margin above threshold, higher = more increase) of -26.7%.
Work on CCOc1ccc(/C=C2\CCc3ccccc3C2=O)cc1 yielded a signal change vs control minus 3*SD hit threshold (margin above threshold, higher = more increase) of -33.6%.
For O=c1c(-c2ccccc2)nc(-c2ccccc2)cn1O, the signal change vs control minus 3*SD hit threshold (margin above threshold, higher = more increase) was 27.1% (active).
With COc1ccc(NC(=O)C(=O)NNC(=O)COc2ccc(Cl)cc2)c(OC)c1 the signal change vs control minus 3*SD hit threshold (margin above threshold, higher = more increase) was -0.4%.
In the case of O=C(NC(=S)N1CCCc2ccccc21)c1ccccc1, the signal change vs control minus 3*SD hit threshold (margin above threshold, higher = more increase) is reported as -30.8%.
CCOC(=O)/C(C)=N/NC(=O)c1cccc([N+](=O)[O-])c1 gave a signal change vs control minus 3*SD hit threshold (margin above threshold, higher = more increase) of -14.2%.
Compound CCC1CCCCN1C(=S)NC(=O)c1cccc([N+](=O)[O-])c1 (centres undefined) has a signal change vs control minus 3*SD hit threshold (margin above threshold, higher = more increase) of -12.4%.
For COc1cc(NC(=O)CSc2ncnc3sc4c(c23)CCC(C)C4)c(C(=O)O)cc1OC (centres undefined), the signal change vs control minus 3*SD hit threshold (margin above threshold, higher = more increase) was 29.8% (active).
CCc1ccc2nc(NC(=O)c3cc(C)on3)sc2c1 showed a signal change vs control minus 3*SD hit threshold (margin above threshold, higher = more increase) of -21.2%.
Work on COc1ccccc1C(=O)Nc1ccc(C(=O)N2CCCC2)cc1 yielded a signal change vs control minus 3*SD hit threshold (margin above threshold, higher = more increase) of -13%.
Work on COc1ccc(-n2c(SCc3ccccn3)nc3c(c2=O)SCC3)cc1OC yielded a signal change vs control minus 3*SD hit threshold (margin above threshold, higher = more increase) of -16.3%.
With Cc1ccc(NC(=S)NC(=O)c2sc3ccccc3c2Cl)c(C(=O)O)c1 the signal change vs control minus 3*SD hit threshold (margin above threshold, higher = more increase) was -25.3%.
In the case of C=CCN(c1ccc(Cl)cc1)S(=O)(=O)c1cccc(C(=O)O)c1, the signal change vs control minus 3*SD hit threshold (margin above threshold, higher = more increase) is reported as -22.9%.
Compound O=C(NC(=S)N1CCCCCC1)c1ccc(Cl)cc1Cl has a signal change vs control minus 3*SD hit threshold (margin above threshold, higher = more increase) of -16.7%.
With CCOc1ccc2nc(/N=C/c3c(C)[nH]n(-c4ccc(C)cc4)c3=O)sc2c1 the signal change vs control minus 3*SD hit threshold (margin above threshold, higher = more increase) was 33.5% (active).
Work on S=c1nc(C2CCCCC2)[nH]c2ccccc12 yielded a signal change vs control minus 3*SD hit threshold (margin above threshold, higher = more increase) of -20.4%.
With COc1ccccc1C(=O)NC(=S)NNC(=O)c1sc2ccccc2c1Cl the signal change vs control minus 3*SD hit threshold (margin above threshold, higher = more increase) was 23.2% (active).
CCCCCCCC/C=C\CCCCCCCC(=O)O showed a signal change vs control minus 3*SD hit threshold (margin above threshold, higher = more increase) of -20.7%.
In the case of CCOC(=O)c1sc2ncnc(NCC(c3cccs3)N(C)C)c2c1C (centres undefined), the signal change vs control minus 3*SD hit threshold (margin above threshold, higher = more increase) is reported as 3.3% (active).
For CNc1nc(N)nc(OC(C(F)(F)F)C(F)(F)F)n1, the signal change vs control minus 3*SD hit threshold (margin above threshold, higher = more increase) was -25.1%.
With C/C(=N\NC(=O)c1cc2ccccc2cc1O)c1ccc(C)o1 the signal change vs control minus 3*SD hit threshold (margin above threshold, higher = more increase) was 3.3% (active).
Work on COc1cccc(-c2nnc(Nc3nc4c(F)cccc4s3)o2)c1 yielded a signal change vs control minus 3*SD hit threshold (margin above threshold, higher = more increase) of -7.5%.
With O=C(NC(=S)Nc1cccnc1)c1cc2ccccc2o1 the signal change vs control minus 3*SD hit threshold (margin above threshold, higher = more increase) was -7.1%.
In the case of COc1ccc(NC(=O)C2CC3CCC2C3)c(OC)c1 (centres undefined), the signal change vs control minus 3*SD hit threshold (margin above threshold, higher = more increase) is reported as -22.3%.
In the case of COc1ccccc1/C=C1\SC(=S)N(NS(=O)(=O)c2ccc(C)cc2)C1=O, the signal change vs control minus 3*SD hit threshold (margin above threshold, higher = more increase) is reported as -41.8%.
O=C(COc1ccccc1Cl)NC(=S)Nc1ccccc1N1CCCC1 showed a signal change vs control minus 3*SD hit threshold (margin above threshold, higher = more increase) of -25.7%.
Cc1ccc(-c2csc3nc[nH]c(=S)c23)cc1C showed a signal change vs control minus 3*SD hit threshold (margin above threshold, higher = more increase) of -21.7%.
Compound CCCCNC(=S)NNC(=O)c1ccc2c(c1)OCO2 has a signal change vs control minus 3*SD hit threshold (margin above threshold, higher = more increase) of -29.2%.
With O=C(NC(=S)Nc1ccccc1)c1cncc(C#Cc2ccccc2)c1 the signal change vs control minus 3*SD hit threshold (margin above threshold, higher = more increase) was -27.9%.
Work on CSc1nc(C)c(Cc2ccccc2)c(=O)[nH]1 yielded a signal change vs control minus 3*SD hit threshold (margin above threshold, higher = more increase) of -30.6%.
With CCc1ccc2[nH]c(O)c(N=Nc3nc(-c4ccccc4)cs3)c2c1 the signal change vs control minus 3*SD hit threshold (margin above threshold, higher = more increase) was -38.8%.
With CCC1(c2ccc(Cl)cc2)NC(=S)N(c2ccc(C)c(C)c2)N1 (centres undefined) the signal change vs control minus 3*SD hit threshold (margin above threshold, higher = more increase) was 40.7% (active).
Compound CC(C)C1Cc2c(sc3[nH]c(=S)n(Cc4ccccc4)c(=O)c23)CO1 (centres undefined) has a signal change vs control minus 3*SD hit threshold (margin above threshold, higher = more increase) of -10.8%.
In the case of CON/C=N/C(=S)Nc1ncc(C(F)(F)F)cc1Cl, the signal change vs control minus 3*SD hit threshold (margin above threshold, higher = more increase) is reported as 16.5% (active).
Compound CCOP(=O)(OCC)C(NC(=O)c1ccc(OC)c(OC)c1)c1ccccc1 (centres undefined) has a signal change vs control minus 3*SD hit threshold (margin above threshold, higher = more increase) of -21.4%.
For Cc1cccc(/C=N/n2c(COc3ccccc3)n[nH]c2=S)c1, the signal change vs control minus 3*SD hit threshold (margin above threshold, higher = more increase) was -23.1%.
With CC(=O)OCC1O[C@@H](O[C@@H]2C[C@H]3C(C)(C)[C@H](OC(C)=O)CC[C@]3(C)[C@H]3CC[C@]45C[C@]4(CC[C@H]5[C@@H](C)C[C@@H](O)[C@H](O)C(C)(C)O)[C@@]32C)[C@H](O)[C@@H](O)[C@@H]1O (some centres undefined) the signal change vs control minus 3*SD hit threshold (margin above threshold, higher = more increase) was -4.8%.
With CSC(=S)N/N=C(\C)c1ccccc1 the signal change vs control minus 3*SD hit threshold (margin above threshold, higher = more increase) was 15.8% (active).
In the case of Nn1c(SCC(=O)Nc2ccc(OC(F)F)cc2)nnc1-c1ccco1, the signal change vs control minus 3*SD hit threshold (margin above threshold, higher = more increase) is reported as -27%.
CCC(C)(C)C1CCc2c(sc(NC(=O)c3ccccc3C(=O)O)c2C#N)C1 (centres undefined) showed a signal change vs control minus 3*SD hit threshold (margin above threshold, higher = more increase) of -7%.
Work on CSC(=S)N/N=C/c1ccc(Br)cc1 yielded a signal change vs control minus 3*SD hit threshold (margin above threshold, higher = more increase) of -17.6%.
With S=c1nc(SCc2ccccc2)[nH]c2ccccc12 the signal change vs control minus 3*SD hit threshold (margin above threshold, higher = more increase) was 40.3% (active).
CCc1ccc(NC(=S)NC(=O)c2c(-c3ccccc3Cl)noc2C)cc1 showed a signal change vs control minus 3*SD hit threshold (margin above threshold, higher = more increase) of -32.8%.
COCC1CCCN(C(=O)c2ccc3oc(C(C)C)nc3c2)C1 (centres undefined) gave a signal change vs control minus 3*SD hit threshold (margin above threshold, higher = more increase) of -17.8%.
With CCc1ccc(S(=O)(=O)NC(=S)NC2CCCCC2)cc1 the signal change vs control minus 3*SD hit threshold (margin above threshold, higher = more increase) was 1.9% (active).
With COc1ccc(C)cc1NC(=O)C(=O)NNC(=O)c1ccco1 the signal change vs control minus 3*SD hit threshold (margin above threshold, higher = more increase) was 23.7% (active).
For Cc1[nH]n(-c2cccc3ccccc23)c(=O)c1/C=N/c1sc2c(c1C#N)CCC2, the signal change vs control minus 3*SD hit threshold (margin above threshold, higher = more increase) was -19.1%.
With CN(NC1OC(=O)c2ccccc21)c1ccccc1[N+](=O)[O-] (centres undefined) the signal change vs control minus 3*SD hit threshold (margin above threshold, higher = more increase) was -30.9%.
Fc1cccc2sc(Nc3nnc(-c4ccco4)o3)nc12 gave a signal change vs control minus 3*SD hit threshold (margin above threshold, higher = more increase) of -13.8%.
In the case of CC(=O)c1c(N)[nH]c(-c2ccccc2)nc1=S, the signal change vs control minus 3*SD hit threshold (margin above threshold, higher = more increase) is reported as -6.7%.
With CCOC(=O)c1sc2ncnc(NCc3ccco3)c2c1C the signal change vs control minus 3*SD hit threshold (margin above threshold, higher = more increase) was 1.7% (active).
CCC1=NN(C(=O)c2ccc(Cl)cc2)C(O)(c2ccc(C)cc2)C1 (centres undefined) showed a signal change vs control minus 3*SD hit threshold (margin above threshold, higher = more increase) of -25.9%.
Compound C=CCNc1sc(C(=O)C(C)(C)C)c(N)c1C#N has a signal change vs control minus 3*SD hit threshold (margin above threshold, higher = more increase) of -32.1%.
O=C(Nc1nnc(-c2ccc3c(c2)CCCC3)o1)c1ccc(Cl)cc1Cl showed a signal change vs control minus 3*SD hit threshold (margin above threshold, higher = more increase) of -21.2%.
For CCOC(=O)c1sc(NC(=S)NC(=O)c2ccc(OC)cc2)nc1C, the signal change vs control minus 3*SD hit threshold (margin above threshold, higher = more increase) was -23.3%.
For CCOC(=O)C1CCCN(C(=O)CN2C(=O)c3ccccc3C2=O)C1 (centres undefined), the signal change vs control minus 3*SD hit threshold (margin above threshold, higher = more increase) was -35.1%.
For COc1ccc(S(=O)(=O)Nc2ccc(O)c3ccccc23)cc1, the signal change vs control minus 3*SD hit threshold (margin above threshold, higher = more increase) was -41.6%.
Compound Cc1ccc(-n2ncc3c2CCCC3NC(=O)c2csnn2)cc1C (centres undefined) has a signal change vs control minus 3*SD hit threshold (margin above threshold, higher = more increase) of -37.5%.
In the case of C/C(=N/NC(=O)c1cc2ccccc2cc1O)c1ccco1, the signal change vs control minus 3*SD hit threshold (margin above threshold, higher = more increase) is reported as 3.4% (active).
